BAZ2B inh: BAZ2B (human) inhibition. AlphaScreen BAZ2B-H3K14Ac peptide displacement. Potency, µM (titrated, usually from 114 µM), most hits filed as inhibitors. 4.4% of 360,000 active; note: nearly all actives have a fitted effect of over 60% in size
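Complex of BAZ2B and biotin-H3K14Ac (50 nM apiece) forms over 30 min at RT, then faces library compounds up to 110 uM for another 30 min; AlphaScreen beads added, 20 min dark incubation, luminescence read.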
G9a block: inhibitors of human histone lysine methyltransferase G9a | Q96KQ7 | G9a H3K9 monomethylation, AlphaScreen, 2 h | Potency, µM (top dose mostly 102 µM), usual class: inhibitors | 8.8% of 350,000 active | AID 504332; note: nearly all actives have a fitted effect of over 75% in size
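G9a (20 nM) preincubated 15 min RT with compounds, then 500 nM biotinylated H3K9 peptide and 20 uM SAM added; 2 h RT reaction. Monomethyl-H3K9 product detected by AlphaScreen with anti-H3K9me1 antibody, streptavidin donor and anti-rabbit IgG acceptor beads.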
Sfp inh: blocks B. subtilis Sfp PPTase activity. 3.5% of 310,000 active. Potency, µM, usual class: inhibitors. Biochemical Sfp PPTase activity, qHTS. Q9F4F7;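 note: the enzyme is Sfp with the accession as filed and its product quenches rhodamine fluorescence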
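With Hepes-Na pH 7.6 buffer containing 10 mM MgCl2, Sfp (15 nM) modified BHQ-2-YbbR (12.5 uM) using rhodamine-CoA (5 uM). Two reads 30 minutes apart at 525/598 nm yielded each well's rate.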
HP1b chromo inh: inhibitors of HP1-beta chromodomain binding to methylated histone tails; AlphaScreen HP1-beta / biotin-H3K9me3 peptide binding; 0.56% of 390,000 active; Potency, µM (series often up to 114 µM), most hits filed as inhibitors; P83916; AID 540317; note: nearly all actives have a fitted effect of over 70% in size
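AlphaScreen: HP1-beta (50 nM) preformed 30 min with biotin-H3(1-18)K9me3 peptide (50 nM) in PBS pH 7.4, 0.01% Tween-20. Compound added for 30 min at RT, then streptavidin donor/nickel chelate acceptor beads (10 ug/mL) for 30 min.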
PLK1 PBD inh: inhibitors of human PLK1 polo-box domain binding; Potency, µM, usual class: inhibitors; 2.8% of 360,000 active; P53350; Plk1 PBD binding of FITC phosphopeptide, fluorescence polarization; note: series mostly up to about 57 µM; nearly all actives have a fitted effect of over 65% in size
JMJD2A Tudor inh: JMJD2A Tudor domain (human) inhibition. AlphaScreen JMJD2A-Tudor / H3K4me3 peptide binding. AID 504339. Potency, µM (doses to about 114 µM), most hits filed as inhibitors. 4.4% of 390,000 active; note: nearly all actives have a fitted effect of over 50% in size
Target sequence (O75164 whole entry, looked up, the tested form may be a part): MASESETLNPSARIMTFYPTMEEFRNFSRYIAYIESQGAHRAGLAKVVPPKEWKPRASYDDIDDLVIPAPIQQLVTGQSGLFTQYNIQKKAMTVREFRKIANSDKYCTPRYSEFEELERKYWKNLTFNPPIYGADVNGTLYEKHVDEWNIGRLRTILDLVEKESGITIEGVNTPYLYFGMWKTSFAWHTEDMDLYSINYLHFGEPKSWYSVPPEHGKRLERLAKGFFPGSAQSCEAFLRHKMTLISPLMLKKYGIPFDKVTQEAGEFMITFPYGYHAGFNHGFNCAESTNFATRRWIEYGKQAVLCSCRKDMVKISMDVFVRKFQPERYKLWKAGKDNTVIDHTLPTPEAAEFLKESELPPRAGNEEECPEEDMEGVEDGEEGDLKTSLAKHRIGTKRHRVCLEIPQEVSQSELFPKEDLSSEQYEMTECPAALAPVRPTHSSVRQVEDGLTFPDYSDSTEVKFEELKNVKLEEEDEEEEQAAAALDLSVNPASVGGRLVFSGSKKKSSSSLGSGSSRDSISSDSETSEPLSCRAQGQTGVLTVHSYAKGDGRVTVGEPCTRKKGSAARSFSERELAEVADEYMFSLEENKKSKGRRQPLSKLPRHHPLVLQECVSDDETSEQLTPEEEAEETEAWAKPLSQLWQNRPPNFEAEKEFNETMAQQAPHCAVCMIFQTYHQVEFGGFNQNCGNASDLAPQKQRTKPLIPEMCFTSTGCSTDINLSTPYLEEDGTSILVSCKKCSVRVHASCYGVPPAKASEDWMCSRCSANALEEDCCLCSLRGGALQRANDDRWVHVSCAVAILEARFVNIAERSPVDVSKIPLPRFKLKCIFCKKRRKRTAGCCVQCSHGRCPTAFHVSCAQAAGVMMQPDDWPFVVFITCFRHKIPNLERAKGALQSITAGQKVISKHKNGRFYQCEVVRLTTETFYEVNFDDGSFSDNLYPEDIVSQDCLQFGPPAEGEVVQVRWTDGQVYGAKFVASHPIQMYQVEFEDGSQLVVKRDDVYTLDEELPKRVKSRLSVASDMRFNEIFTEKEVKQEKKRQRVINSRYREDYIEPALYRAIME
A number is an active result; . = inactive; ? = inconclusive; / = not tested or not shown; [ ] = remark or other dose. An excerpt weighted towards active compounds, which were near 12% of everything screened. Calls come from the whole dose curve; as a rule, active = well fitted curve in the direction sought with a large enough effect; inconclusive = small, poorly fitted or top-dose-only effect, or another doubt; inactive = no such curve, though single readings can be large; an effect the other way counts as inactive or inconclusive.

SMILES | BAZ2B inh | G9a block | Sfp inh | HP1b chromo inh | PLK1 PBD inh | JMJD2A Tudor inh
O=C1N(Cc2cccc(Cl)c2)C[C@@H]2C[C@@H](c3c[nH]c4ccccc34)N3CCC[C@@]123 | . | 35µM | . | . | . | ?
COc1cccc(/C=N/NC(=O)C(=O)N2CCCC2)c1OC | . | ? | . | . | . | .
COc1cc(NC2c3ccccc3C(=O)N2Cc2ccc3c(c2)OCO3)cc(OC)c1 (stereo not given) | ? | 50.1µM | . | . | . | ?
CCOC(=O)c1cc2n(c1/N=C/N(C)C)-c1ccccc1C2=O | . | ? | 7.94µM | . | ? | .
COc1ccc(C(=O)C=Cc2cccs2)c(O)c1 | / | / | / | ? | . | 45µM
Cc1cc2nc(/N=C(\N)NC(=O)N3c4ccccc4Sc4ccccc43)nc(C)c2cc1C | . | 50µM | . | . | . | .
O=C(CSc1ncccn1)Nc1ncc(C(F)(F)F)cc1Cl | . | 20µM | ? | . | . | .
Cc1nc(N)sc1-c1csc(NCc2ccccc2)n1 | 31.6µM | 10µM | 39.8µM | . | . | ?
Cc1c(C(=O)NCc2ccc(S(N)(=O)=O)cc2)oc2ccc(Cl)cc12 | . | . | . | . | . | .
CCOC(=O)C1=NS(=O)(=O)NC(C)=C1 | / | / | / | . | . | 56µM
CCn1cc(CNC(=S)Nc2cccc(Cl)c2C)cn1 | . | . | . | . | ? | .
COc1ccc(CNC(=O)c2oc3c(c2C)-c2nn(Cc4ccccc4Cl)cc2CC3)cc1 | ? | . | / | . | / | .
CCCC(=O)Nc1sc(C)c(-c2ccc(OC)cc2)c1C#N | . | . | . | . | . | .
CC(=O)c1c(C)oc2c1C(=O)c1ccccc1C2=O | . | . | . | . | . | .
COCCn1c(CCC(=O)O)ccc1-c1cccs1 | . | 50µM | . | . | . | .
O=C(NCc1ccc(F)cc1)C1CCN(c2cnccn2)CC1 | . | / | . | . | ? | 25.1µM
Cc1ccc(Cc2c(C)[nH]c(=S)[nH]c2=O)cc1 | . | 44.7µM | . | . | . | ?
O=C(CN(c1ccccc1)S(=O)(=O)c1ccccc1)NCCSCc1ccco1 | 50.1µM | ? | . | . | . | 56.2µM
CCOCCn1c(SCc2ccccc2)nc2c1c(=O)[nH]c(=O)n2C | . | .[12.7 µM] | . | . | . | .
Cc1ccsc1/C=N/NC(=O)Cn1cnc2ccccc21 | . | . | . | . | . | .
COc1ccc(C(C#N)=Cc2ccc(OC)c(OC)c2)cc1 | / | / | / | / | . | /
COc1ccc2[nH]c(C)c(CCNC(=S)Nc3ccccc3OC)c2c1 | / | 56µM | . | . | . | ?
O=C(CC(C(=O)O)c1ccc(Cl)cc1)c1ccccc1 (stereo not given) | . | . | . | . | . | .
CCCn1cc(SCC(=O)Nc2ccc3c(c2)OCO3)c2ccccc21 | ? | ? | . | . | . | ?
COC1(OC)N=C(N)C2(C#N)C(c3ccc4c(c3)OCO4)C12C#N (stereo not given) | ? | 50µM | . | . | . | .
SMILES | BAZ2B inh | G9a block | Sfp inh | HP1b chromo inh | PLK1 PBD inh | JMJD2A Tudor inh
CN1CCN(CCOCCOc2c(Cl)cc(Cl)cc2Cl)CC1 | / | / | / | . | . | .
Cc1csc(=Nc2cccnc2)n1Cc1ccco1 | 45µM | . | . | . | . | .
CC1Cc2[nH]c(=S)[nH]c(=O)c2C(c2ccc(F)cc2)O1 (stereo not given) | / | / | / | / | . | /
COC(=O)CCCCCN1C(=O)/C(=C\c2ccncc2)SC1=S | 25µM | 10µM | . | ? | . | 45µM
CCC1(c2ccccc2)NC(=O)N(CC(=O)N(C)Cc2ccccc2)C1=O (stereo not given) | . | . | . | . | . | .
N#Cc1ccc(C(=O)CN2CCN(c3ccccc3)CC2)cc1 | . | 28µM | . | . | . | .
CC(C)c1ccc(NC(=O)Cn2cccc2C2=NC(c3ccccc3)CO2)cc1 (stereo not given) | . | . | . | . | . | .
COc1ccc(C)cc1NC(=O)c1ccc2c(=O)n3c(nc2c1)CCCCC3 | . | . | . | . | 23.8µM | .
COc1ccc(NC(C)C(=O)Nc2ccc(C#N)cc2)cc1Cl (stereo not given) | ? | . | . | . | . | ?
CCN(CC)C(=O)C1CCCc2c1[nH]c1ccc(Cl)cc21 (stereo not given) | . | ? | . | . | . | .
Cc1ccc(S(=O)(=O)N2CCN(C(=O)c3cc4c(s3)CCCC4)CC2)cc1 | . | .[12.7 µM] | / | . | . | .
CCN(CC(=O)Nc1ccc(NC(C)=O)cc1)C(=O)/C=C/c1cn(Cc2ccccc2)nc1-c1cccnc1 | . | 14µM | / | . | . | .
Cc1ccc(C)c(CSc2nnc([C@@H]3CCCN3)o2)c1 | ? | . | . | . | . | .
COc1cc(C(CC(=O)Nc2ccc(Br)cn2)N2Cc3ccccc3C2=O)cc(OC)c1OC (stereo not given) | . | . | / | . | / | .
O=C(OCCN(C1=NS(=O)(=O)c2ccccc21)c1ccc(Cl)cc1)c1ccco1 | / | . | . | . | . | .
CCOc1cc(CNc2ccc(Br)cc2)cc(Br)c1OCC(=O)NC(C)(C)C | . | . | . | . | . | .
CC1=NN(c2cccc(Cl)c2)C(=O)C1 | ? | . | . | . | . | .
O=C(Nc1ccc(Br)cc1)c1ccc2ncsc2c1 | . | 44.7µM | ? | . | . | .
C#Cc1ccc([C@@H]2C=C(C(=O)NCc3nc4ccccc4[nH]3)O[C@H](OCC)[C@H]2CCCO)cc1 | . | . | . | . | . | .
N=C(N)Sc1nc(N2CCCCC2)nc(N2CCCCC2)n1 | 79µM | .[12.7 µM] | . | . | . | .
COc1ccccc1C(=O)N1CCC(c2c[nH]c3ccccc23)(c2c[nH]c3ccccc23)CC1 | . | . | / | . | / | .
Cc1cccc(C(=O)OCC(=O)NCc2ccc(Cl)cc2)c1 | / | / | / | / | . | /
CCOC(=O)N1CCc2c(sc3c2c(=O)n(Cc2ccccc2)c(=O)n3Cc2cccc(Cl)c2)C1 | . | . | / | . | / | .
O=C(CSc1ccc([N+](=O)[O-])cc1)OCC(=O)N1CCCC1=O | . | .[12.7 µM] | / | . | . | .
CCOc1ccc(-c2[nH]ncc2-c2ccccc2)c(O)c1 | ? | / | . | . | . | .
COC(=O)c1ccccc1NC(=O)C(C)Oc1ccccc1 (stereo not given) | . | . | . | . | 3µM | ?
O=S(=O)(c1ccc2nc(COc3ccccc3)[nH]c2c1)N1CCOCC1 | ? | 50µM | . | . | . | .
